Screening data (PubChem)
Compounds with a hit are over-represented: about 4.5% of the library has one in this group of screens.
ssDAF12 agonist – S. stercoralis DAF-12 nuclear receptor activators, primary screen, cell-based, luminescence, HEK293, GRIP1 co-expression, lit1-tk-luc; AID 652126, 2013; Nuclear hormone receptor DAF-12 (Strongyloides stercoralis); activation, % at 6.8 µM; HEK293 ssDAF-12/GRIP1 lit1-tk-luc reporter; % of 3 µM dafachronic acid response; actives 1% (n = 370,000);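 active = activation above the mean over all tested compounds plus 3 SD, cut at about 0.9% in these data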
FXN GAA850 act – FXN promoter activators, primary screen, cell-based, luciferase luminescence, HEK293 lucGAA850; HEK293 lucGAA850 FXN promoter luciferase reporter, 24 h; percent of 10 µM SAHA response; actives 0.56% (n = 360,000); activation, % at 6 µM;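 active = activation above the average of all compounds screened plus 3 SD, cutoff fixed separately per campaign, cut at about 7.5% in these data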
hgDAF12 agonist – H. glycines DAF-12 receptor agonists, primary screen, cell-based, luminescence, HEK293, GAL4 fusion, UAS-luciferase | HEK293 GAL4-hgDAF12 UAS-luciferase reporter, agonist luminescence; normalized to butyrate control | Nuclear hormone receptor DAF-12 (Heterodera glycines), GAL4 fusion | actives 1.8% (n = 370,000) | activation, % at 6.8 µM;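 active = activation above a cutoff set at the mean of all screened compounds plus 3 SD, cut at about 10% in these data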
DAX1 inh-1 – DAX1 (NR0B1) inhibitors, primary screen, cell-based, HEK293, Gal4-DAX1, luciferase luminescence. Nuclear receptor subfamily 0 group B member 1 (Homo sapiens), P51843. HEK293 Gal4-DAX1 luciferase reporter. inhibition, % at 6.75 µM. actives 0.99% (n = 340,000);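 active = inhibition above the mean over all tested compounds plus 3 SD, cut at about 4.2% in these data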;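 also: inhibition shows as a rise in luminescence from relieved DAX1 repression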
Target sequence (P51843 207-470 limits assumed): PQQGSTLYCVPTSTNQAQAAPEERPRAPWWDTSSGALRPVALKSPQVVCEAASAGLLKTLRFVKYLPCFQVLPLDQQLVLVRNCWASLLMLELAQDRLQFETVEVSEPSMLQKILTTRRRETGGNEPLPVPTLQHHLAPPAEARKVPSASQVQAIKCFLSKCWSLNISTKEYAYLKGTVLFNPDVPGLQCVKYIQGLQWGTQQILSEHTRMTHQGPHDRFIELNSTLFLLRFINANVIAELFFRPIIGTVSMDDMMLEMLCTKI
hcDAF12 agonist – H. contortus DAF-12 nuclear receptor activators, primary screen, cell-based, luminescence, HEK293, lit1-tk-luc reporter; HEK293 hcDAF-12 lit1-tk-luc reporter; 0% DMSO, 100% Δ7-dafachronic acid; activation, % at 6.8 µM; actives 1.4% (n = 370,000); AID 652067, 2013;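 active = activation above the mean of all tested compounds plus 3 SD, cut at about 5.5% in these data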
DAX1 inh-2 – DAX1 (NR0B1) inhibitors on StAR promoter, primary screen, cell-based, luminescence, SF-1 (NR5A1), full-length DAX-1; AID 652010, 2013; actives 1.1% (n = 370,000); HEK293T StAR-luciferase reporter, SF-1/DAX-1 repression relief; inhibition, % at 6.8 µM;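 active = inhibition above the mean over all tested compounds plus 3 SD, cut at about 3.6% in these data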;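 also: higher inhibition means more luminescence from relief of DAX-1 repression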
Numbers stand for hits; - = inactive; . = not tested or not shown.

SMILES	ssDAF12 agonist	FXN GAA850 act	hgDAF12 agonist	DAX1 inh-1	hcDAF12 agonist	DAX1 inh-2
C/C(=N/NC(=O)c1cccs1)c1cccc(NC(=O)C2CC2)c1	-	-	13	-	-	4.2
Clc1ccccc1Cn1ccc2ccc(-c3ccc4ccn(Cc5ccccc5Cl)c4c3)cc21	-	.	-	.	-	-
COC(=O)C1CN(C2CC2)CCS(=O)(=O)N1Cc1cn(Cc2ccccc2)nn1 (stereo unspecified)	-	.	-	.	-	-
Cc1ccc(C)c(OCCC(=O)OCC(=O)N2CCN(S(=O)(=O)c3ccc(Cl)cc3)CC2)c1	-	-	-	-	-	-
O=C(Nc1cnc2ccccn2c1=O)c1ccc(Cl)cc1	-	-	13	-	-	-
Cc1ccccc1CS(=O)(=O)Cc1ccc(C(=O)Nc2ccc(F)cc2)o1	-	.	-	.	-	-
CCOC(=O)c1ccc(-c2ccc3c(c2)CCC3)nc1C	-	-	-	-	5.6	-
CN(C(=O)c1ccccc1Cl)c1ccccc1C(=O)NCc1ccccc1	-	-	-	-	-	4.1
C[C@@H](CO)N(Cc1cn(Cc2ccccc2)nn1)S(=O)(=O)c1ccccc1Br	-	.	-	.	-	-
CC(C)[C@H](NS(=O)(=O)c1ccc(F)cc1F)C(=O)N1CCC[C@H]1C(=O)NCCc1ccccc1Cl	-	.	-	.	-	-
O=C(NC(=S)Nc1ccc(Oc2ccc(Cl)cc2)cc1)c1ccccc1	-	-	-	-	-	-
C=CCN1C(=O)S/C(=C\c2ccc(N3CCOCC3)cc2C)C1=O	-	-	-	4.2	-	-
O=C(O)c1nccnc1C(=O)Nc1ccc(S(=O)(=O)N2CCOCC2)cc1	1.8	-	-	-	-	-
O=C(CSc1nnc(-c2ccc(Cl)cc2)o1)N1CCOCC1	-	-	11	-	-	-
CCOC(=O)C1(CCCc2ccccc2)CCN(C(=O)c2ocnc2C)CC1	-	-	-	-	-	-
COC(=O)/C(C#N)=C1/C=Cc2ccccc2N1	-	-	-	-	5.9	-
COc1ccc2cc3c(N)nn(C(=O)c4cccc(F)c4)c3nc2c1	-	-	-	4.4	-	-
ON=C1c2ccccc2-c2ccccc21	-	-	-	-	-	-
O=c1cc(C=NNc2ccccc2)[nH]c(=O)[nH]1	-	-	-	4.9	-	-
CC(C)c1cc(C(N)=O)c(NC(=O)c2cccc(COc3ccc(Cl)cc3)c2)s1	-	-	13.1	-	-	-
COc1ccc(C(=O)NCC(C)(C)CNC(=O)c2ccc(OC)cc2)cc1	-	-	-	-	-	-
COc1cccc(/C=C2\SC(=S)N(CC3CCCO3)C2=O)c1 (stereo unspecified)	-	-	13	-	-	-
Cn1cc(C=CC(=O)O)c2nccnc21	1.3	-	-	-	-	-
CO/N=C(\CCC(=O)O)c1cccs1	-	-	11.4	-	-	-
Nc1c(C(=O)OCC(=O)NCc2ccccc2)[nH]c(=O)[nH]c1=O	-	-	-	7.9	-	-
SMILES	ssDAF12 agonist	FXN GAA850 act	hgDAF12 agonist	DAX1 inh-1	hcDAF12 agonist	DAX1 inh-2
O=C(/C=C\c1ccccc1[N+](=O)[O-])Nc1ccccc1	-	-	11	-	-	-
c1ccc(-c2cnc(-c3ccccc3)nc2)cc1	-	-	11	-	-	-
Cc1ccc(S(=O)(=O)NCC(=O)Nc2ccc3c(c2)OCO3)cc1	-	-	-	-	-	-
CCOC(=O)c1cnc2c(N=Nc3ccccc3)c(N)nn2c1N	0.9	-	-	-	-	-
Cc1cc(Cl)ccc1NC(=O)/N=C1/NC(=O)CS1	1.1	.	-	.	-	-
CCCCOC(=O)Nc1ccc(C(N)=O)cc1	-	-	-	4.3	-	-
O=C1c2ccccc2/C(=C\c2ccc(O[C@@H]3CCCCO3)cc2)N1c1ccccc1	-	.	10.5	.	-	-
Cc1ccc(-c2nc3cc(C)c(Br)c(C)n3c2Cc2ccsc2)cc1	1.5	.	-	.	-	3.7
COc1ccc(-c2cc(C(=O)NCC3CCCO3)on2)cc1OC (stereo unspecified)	-	-	-	-	-	-
Cc1ccc(Nc2nc(N)c([N+](=O)[O-])c(NCCO)n2)cc1C	-	-	-	4.4	-	-
Cc1ccc2c(c1)CCCN2CC(=O)N(C)c1c(N)n(Cc2ccccc2)c(=O)[nH]c1=O	1.3	-	-	-	-	-
Cc1cccc(C)c1NCc1n[nH]c(=S)n1-c1ccccc1	-	-	-	4.7	-	-
Cc1ccc2nc(-c3ccccc3)c(CN3CCSCC3)n2c1	-	-	-	-	-	-
CCCOc1ccc(C(=O)Nc2ccc3c(c2)OCCO3)cc1	-	-	12.6	-	5.7	-
O=[N+]([O-])CC(c1ccccc1)c1c[nH]c2ccccc12 (stereo unspecified)	1.1	-	-	.	-	-
Cc1nc2ccc(S(=O)(=O)NCC(=O)NCc3cccs3)cc2s1	-	.	-	.	-	-
CC(=O)NC(=S)Nc1ccccc1C(=O)NC1CCCCC1	3.9	-	-	-	-	-
CCOc1ccc(OCCC(=O)OCC(=O)N2CCN(S(=O)(=O)c3ccc(Cl)cc3)CC2)cc1	-	9.7	-	-	-	-
Cc1ccccc1NC(=O)/C=C/c1cccs1	-	-	13.1	-	-	-
Clc1ccc(-c2nnc3n2N=C(c2ccc(-c4ccccc4)cc2)CS3)c(Cl)c1	-	.	-	.	-	-
COc1ccc(-c2cc(C(=O)NN=Cc3ccc(C)s3)[nH]n2)cc1	-	.	-	.	-	-
O=C1c2cc(O)cc(O)c2C(=O)c2c1cc(O)c([C@@H](CO)CCO)c2O	-	-	-	-	6.1	-
O=C(O)c1ccc2c(c1)C(=O)N(CCc1ccccc1)C2=O	-	-	-	-	-	-
C[C@@H]1CNCCN1c1ccc(N2CCS(=O)(=O)CC2)c(C#N)c1	-	.	-	.	-	-
Fc1ccc(CSc2nnc3ccccn23)c(Cl)c1	-	-	-	-	-	4.2
O=C(Nc1ccccc1)SC1CCCCC1	-	-	12	-	-	-
CCOC(=O)C1=NOC(C(C)=O)(C(=O)Nc2cc(C)cc(C)c2)C1 (stereo unspecified)	-	.	-	.	-	-
